Source: PubChem (National Center for Advancing Translational Sciences (NCATS))
HT1080NT lethal: kills 2HG-producing HT-1080-NT fibrosarcoma cells; HT-1080-NT fibrosarcoma viability, CellTiter-Glo ATP luminescence, 48 h; Potency, µM (series often up to 46.1 µM), inactives show top-dose activity, negative = less viability, hits mostly cytotoxic; 360,000 compounds, 1.6% hits;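 also: NT is the 2HG producing partner of a matched IDH1 knockdown line; 0% = DMSO-treated cells and -100% = media-only wells without cells; nearly all actives have a fitted effect of over 55% in size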
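Read-out is CellTiter-Glo luminescence after 10 minutes at room temperature, following 48 hours' compound treatment of HT-1080-NT cells (750 cells/well, RPMI, 5% FBS, 37 degrees C).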
MCF10A rerep: inducers of DNA re-replication in MCF 10A breast cells; MCF 10A DNA re-replication, Hoechst nuclear intensity, 48 h; Potency, µM (series often up to 46.1 µM), for inactives: top-dose activity, positive = re-replication, actives largely listed as activators; 350,000 compounds, 2.9% hits; also: % of control where 0% means no effect; nearly all actives have a fitted effect of over 50% in size
KB-3-1 cytotox: KB-3-1 parental cell cytotoxicity; KB-3-1 viability, CellTiter-Glo ATP luminescence, 72 h; Potency, µM (series often up to 46.1 µM), actives largely listed as cytotoxic; 400,000 compounds, 1.4% hits; also: % is scaled to controls: 0 for no effect and ±100 for the full control effect; nearly all actives have a fitted effect of over 60% in size
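Cytotoxicity in the drug-sensitive parental line KB-3-1 was scored as loss of CellTiter-Glo luminescence following 72 h incubation with compound. Values come from curve fitting of normalized concentration-response data.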
KB-V1 cytotox: KB-V1 MDR subline cytotoxicity | Potency, µM (top dose mostly 46.1 µM), hits mostly cytotoxic | 400,000 compounds, 3.4% hits | AID 1347076 | KB-V1 MDR cells viability, CellTiter-Glo, 72 h; also: % is scaled to controls: 0 for no effect and ±100 for the full control effect; nearly all actives have a fitted effect of over 60% in size
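Cells of the MDR subline KB-V1 are plated, dosed with compound at multiple concentrations, and incubated 72 h at 37 degrees C; CellTiter-Glo is then added and luminescence read after 10 min.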
HT1080 IDH1KD tx: toxicity to HT-1080 IDH1 knockdown cells (counter line). HT-1080 IDH1 knockdown viability, ATP luminescence, 48 h. Potency, µM (top dose mostly 46.1 µM), for the others: at the highest dose activity, negative = toxicity, most hits filed as cytotoxic. 360,000 compounds, 2% hits. AID 686971;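 also: 0% = DMSO wells and -100% = cell-free medium wells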
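Knockdown cells (IDH1KD HT-1080) received compounds 2 h after plating at 750 cells/well and were kept 48 h at 37 °C in 5% FBS RPMI. A CellTiter-Glo luminescence read gave % activity for curve fitting.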
SW480 rereplic: induces DNA re-replication in SW480 colon adenocarcinoma cells; Potency, µM (doses to about 46.1 µM), for the others: at the highest dose re-replication activation, most hits filed as activators; SW480 DNA re-replication, Hoechst DNA content imaging, 48 h; 340,000 compounds, 1.8% hits; also: % of control where 0% means no effect; nearly all actives have a fitted effect of over 55% in size
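250 cells/well; 23 nL cpd via pin tool; 48 hr, 37 C, 5% CO2; Hoechst 40 min; imager read of total nuclear intensity, ex 405/em 500-530 nm.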
* hit, by the source's call; i = inactive; ? = inconclusive; / = no result given; ! = repeats disagree; [ ] = remark or other dose. The list is not random: actives were taken first. Their share in the collection is about 7.9%. Calls follow the shape of the dose curve; as a rule, active = well fitted curve in the direction sought with a large enough effect; inconclusive = small, poorly fitted or top-dose-only effect, or another doubt; inactive = no such curve, though single readings can be large; an effect the other way counts as inactive or inconclusive. Potency is read from the fitted curve at half-maximal effect.

SMILES	HT1080NT lethal	MCF10A rerep	KB-3-1 cytotox	KB-V1 cytotox	HT1080 IDH1KD tx	SW480 rereplic
C=CCn1c(SCc2nc3ccccc3c(=O)[nH]2)nc2sc3c(c2c1=O)CCCC3	-10.7%	15.2%	i	i	-4.8%	-4.7%
Cc1cc(N2CCCC2)c(F)cc1/C=C\[N+](=O)[O-]	?	?	?	?	?	29.1µM*
CCCCN(C)S(=O)(=O)c1ccc(NC2=NS(=O)(=O)c3ccccc32)cc1	/	/	i	i	/	/
CC1CC(C)(C)CC2(C1)NC(=O)N(CC(=O)OCc1ccc(Br)cc1)C2=O (centres undefined)	-5.4%	?	i	16.4µM*	?	4.0%
COc1cc(C2CC(=O)Oc3cc4c(cc32)OCO4)cc(OC)c1OC (centres undefined)	-3.0%	-26.7%	i	i	-0.9%	-2.1%
O=C(NCc1ccc(F)cc1)c1cccnc1	8.7%	-1.2%	i	?	4.3%	-0.6%
CCOC(=O)c1c(NC(=O)CSc2nc3ccccc3s2)sc(C)c1C	-1.8%	?	i	13µM*	-2.5%	-0.2%
CC(C)[C@H](NS(=O)(=O)c1ccccc1)C(=O)Nc1ccccc1N1CCOCC1	2.1%	1.8%	i	8.2µM*	3.4%	-2.1%
COc1ccccc1CNC(=O)c1ccc(-c2ccccc2Cl)o1	-22.6%	?	i	i	-15.0%	?
Cc1cccc2c1-c1sc(C(=O)NCCCN3CCC(C)CC3)cc1CO2	?	23.1µM*	?	i	?	29.1µM*
O=[N+]([O-])c1ccc(Nc2nc(NC3CCCCC3)nc(N3CCCC3)n2)cc1	7.2%	?	?	i	16.7%	?
Cc1cccc(N2CCN(C(=O)c3ccc(S(=O)(=O)N(C)c4ccccc4)cc3)CC2)c1C	?	5.17µM*	?	23.1µM*	7.31µM*	10.3µM*
CCC(=O)C1CCCN(C(=O)c2ccc3nc(-c4cccc(OC)c4)oc3c2)C1 (centres undefined)	-17.7%	?	i	i	-10.2%	7.8%
CC(C)CC(=O)N1CCN(c2ccc([N+](=O)[O-])c(NCc3ccccc3)c2)CC1	-11.0%	?	?	?	-28.1%	2.0%
CCC(Sc1nc2cc(OC)c(OC)cc2c(=O)n1Cc1ccco1)C(=O)NCCOC (centres undefined)	-0.3%	0.0%	i	i	-13.7%	-12.7%
CC1=C(C(=O)N2CCOCC2)CC(CC(=O)NCC2CCCCC2)C(=O)N1CCC1=CCCCC1 (centres undefined)	2.2%	/	i	i	-4.2%	/
CCOC(=O)c1cccc(NC(=O)CSc2nnc(COc3ccccc3)n2CC)c1	5.0%	?	i	11.6µM*	-4.7%	1.0%
O=C(Nc1ccncc1)c1cc(-c2cccc(Br)c2)nc2ccccc12	?	16.4µM*	20.6µM*	?	?	7.6%
O=Cc1ccc(O)c2ncccc12	2.31µM*	1.64µM*	6.51µM*	?	3.66µM*	7.31µM*
CCOC(=O)c1ccc(N2C(=O)c3n[nH]c(C)c3C2c2ccccn2)cc1 (centres undefined)	-4.0%	3.2%	i	i	-3.0%	-2.3%
CCOC(=O)CSc1c(-c2ccc(Cl)cc2)[nH]c2ccccc12	?	?	i	i	-17.3%	21.7%
COc1cc(C(=O)NCc2ccc(C)cc2)ccc1OC(F)F	3.3%	0.7%	i	23.1µM*	-5.0%	4.6%
Cn1c(C(=O)OC(C(=O)NC2CCCC2)c2cccnc2)cc2sccc21 (centres undefined)	1.7%	10.3µM*	i	?	-7.9%	?
CC(=O)NC(c1cc(Cl)c2cccnc2c1O)C1CC1 (centres undefined)	/	?	i	16.4µM*	/	1.3µM*
COc1ccc(-c2csc(/C(C#N)=C/Nc3ccc4c(c3)OCCO4)n2)cc1	16.6%	2.06µM*	i	i	-0.6%	2.31µM*
SMILES	HT1080NT lethal	MCF10A rerep	KB-3-1 cytotox	KB-V1 cytotox	HT1080 IDH1KD tx	SW480 rereplic
COc1cc(/C=C2\SC(=S)N(CCC(=O)N3CCCCC3)C2=O)cc(OC)c1OC	-15.2%	20.6µM*	?	?	?	?
CCOC(=O)Cc1csc(NC(=O)Nc2cccc(Cl)c2)n1	-12.4%	2.5%	i	14.6µM*	?	6.3%
COc1cc(OC)c(OC)cc1NC(=O)CC1COc2ccccc2O1 (centres undefined)	4.7%	5.4%	i	14.6µM*	6.4%	1.6%
Nc1cccc2c1C(=O)N(C(=O)/C=C/c1cccc(F)c1)C2=O	18.4µM*	?	?	?	16.4µM*	18.4µM*
CCN(CC)CCCNc1nc2cc(OC)c(OC)cc2c2nc(-c3cccnc3)nn12	-2.8%	?	i	?	-1.0%	?
COc1cc(-c2nc(C(=O)NCC3CCCO3)cc3c2[nH]c2ccccc23)cc(OC)c1OC (centres undefined)	?	?	i	?	?	-3.0%
COc1cc(CNC(=O)Nc2nc(C(N)Cc3ccc(Cl)cc3)cs2)cc(OC)c1OC (centres undefined)	6.51µM*	/	?	i	?	/
N/C(=N\c1nc2ccccc2o1)NC(=O)c1ccccc1NC(=O)c1ccccc1	?	?	i	i	?	3.7%
COc1cc(/C=C2\SC(=N)N(c3ccc(F)cc3)C2=O)ccc1O	?	18.4µM*	i	?	?	?
CC(=O)C[C@H]1c2cc(C(F)(F)F)ccc2S(=O)(=O)N1Cc1ccccc1	-2.1%	-3.4%	i	?	1.4%	-5.3%
CCCc1cc(=O)[nH]c(SCC(=O)N2CCN(S(=O)(=O)c3ccc4ccccc4c3)CC2)n1	2.5%	-0.2%	i	i	0.1%	/
Cc1cccc2sc(NC(=O)c3ccc(Cl)s3)nc12	0.0%	16.4µM*	i	i	-2.5%	-3.5%
CCc1c(C)c2ccc(OCC(=O)N(C)C)c(C)c2oc1=O	12.2%	4.2%	i	10.3µM*	1.0%	-10.5%
CCc1nnc(NC(=O)CSc2nnc(-c3c[nH]c4ccccc34)n2CCOC)s1	-1.0%	-21.8%	i	?	12.9%	-1.3%
Cc1cc(NC(=O)c2ccc(F)cc2F)n(-c2nc3ccccc3[nH]2)n1	2.6%	?	i	i	9.3%	0.8%
CN(C)c1nc(NCc2ccccc2)nc(N/N=C/c2ccc(Br)cc2)n1	-5.4%	3.6%	i	i	-8.5%	0.7%
CN(C)CC(CCC(CN(C)C)C(O)(c1ccccc1)c1ccccc1)C(O)(c1ccccc1)c1ccccc1 (centres undefined)	-13.9%	20.6µM*	?	?	?	?
